Measured values from PubChem BioAssay AID624100 (ICCB-Longwood Screening Facility, Harvard Medical School, 2012).
This is one part of the list. Unmarked numbers belong to inactive results. The source made the active and inactive calls.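 Rule for the calls: active = average inhibition over replicates above about 50%, so the earlier screening hit is confirmed (limit read from the data); inactive = the rest, counted as false positives.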

Molecular target: Ubiquitin carboxyl-terminal hydrolase isozyme L5 (Homo sapiens) (UniProt Q9Y5K5)
Sequence (Q9Y5K5 whole entry, looked up): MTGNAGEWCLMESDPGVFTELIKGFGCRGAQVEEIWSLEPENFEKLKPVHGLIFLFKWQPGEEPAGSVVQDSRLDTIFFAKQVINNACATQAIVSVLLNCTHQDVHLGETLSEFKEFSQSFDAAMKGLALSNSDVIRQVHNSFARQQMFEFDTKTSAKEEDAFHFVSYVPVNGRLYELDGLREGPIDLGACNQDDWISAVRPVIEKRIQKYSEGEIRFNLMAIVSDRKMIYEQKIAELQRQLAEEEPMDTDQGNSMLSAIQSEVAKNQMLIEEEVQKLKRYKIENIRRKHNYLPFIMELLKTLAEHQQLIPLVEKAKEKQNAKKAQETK
Assay: proteasome-bound UCH37 Ub-AMC cleavage inhibition – biochemical, Ub-AMC cleavage rate, fluorescence, confirmation (AID 624100);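 note: based on cleavage rate fitted by regression over a 30 min kinetic read; 0% = proteasome plus Ub-AMC and 100% = Ub-AMC without proteasome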
Conditions: at 20 µM, hits give high values

| SMILES | inhibition |
| --- | --- |
| CCCCCCCCCCCCn1ccc(=N)cc1 | 40.2% |
| COc1ccc(N2C(=O)/C(=C/c3ccco3)C(=O)NC2=S)cc1 | 68.9% (active) |
